# Reference: paper PMC7862700, “An all-to-all approach to the identification of sequence-specific readers for epigenetic DNA modifications on cytosine”
# Tests used:
# Test in all cases: DAPPL (digital affinity profiling via proximity ligation, sequencing); 10 mM Tris-HCl pH 7.5, 50 mM NaCl, 1 mM DTT, 4% glycerol, room temperature, 30 min; GST-TFs on glutathione beads, 16-mer random dsDNA library, 0.1% formaldehyde crosslink after washing; high values mean tight binding
# Conditions in all cases: protein: recombinant; tags: N-terminal GST; dsDNA, one strand shown
# [1] = biological target: T1, FLI1 (Homo sapiens, UniProt Q01543 1-452)
# T1 sequence: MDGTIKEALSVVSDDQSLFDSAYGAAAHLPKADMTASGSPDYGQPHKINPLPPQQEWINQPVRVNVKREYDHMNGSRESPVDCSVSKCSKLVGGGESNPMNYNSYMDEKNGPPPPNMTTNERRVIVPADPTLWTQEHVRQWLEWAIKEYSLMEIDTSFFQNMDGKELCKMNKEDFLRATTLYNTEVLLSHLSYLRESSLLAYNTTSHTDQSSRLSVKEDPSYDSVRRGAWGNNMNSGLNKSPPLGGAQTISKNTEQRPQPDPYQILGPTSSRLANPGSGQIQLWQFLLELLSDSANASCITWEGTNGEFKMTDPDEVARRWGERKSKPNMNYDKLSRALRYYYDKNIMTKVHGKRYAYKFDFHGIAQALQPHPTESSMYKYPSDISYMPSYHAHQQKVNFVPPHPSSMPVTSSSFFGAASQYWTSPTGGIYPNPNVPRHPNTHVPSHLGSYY
# Outline: (§1)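 Yeast served to express human transcription factors as GST fusions, which were then captured on glutathione beads and labelled with DNA barcodes. Pooled with a tag-only sample, they were incubated with 200 nmole of a 16-mer random double-stranded DNA library for 30 min at room temperature in Tris/NaCl/DTT/glycerol buffer, washed, crosslinked with 0.1% formaldehyde, ligated by proximity, amplified by PCR and sequenced. Dividing each hexamer's read frequency for a factor by its frequency for the tag-only sample gives the binding signal.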
# [2] = biological target: T2, ELK1 (Homo sapiens, UniProt P19419 1-428)
# T2 sequence: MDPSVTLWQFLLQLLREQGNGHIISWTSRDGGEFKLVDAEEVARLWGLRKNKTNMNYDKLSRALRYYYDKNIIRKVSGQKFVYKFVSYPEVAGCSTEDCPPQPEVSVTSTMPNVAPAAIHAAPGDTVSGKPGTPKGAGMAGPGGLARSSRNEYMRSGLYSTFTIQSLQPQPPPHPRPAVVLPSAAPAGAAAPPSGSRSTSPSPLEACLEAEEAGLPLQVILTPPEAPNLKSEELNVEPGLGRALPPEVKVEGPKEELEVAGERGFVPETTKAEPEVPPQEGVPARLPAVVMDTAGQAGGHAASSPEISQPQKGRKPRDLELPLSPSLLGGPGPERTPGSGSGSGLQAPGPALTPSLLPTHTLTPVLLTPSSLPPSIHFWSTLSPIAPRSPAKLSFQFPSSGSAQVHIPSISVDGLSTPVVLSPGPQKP
# Outline: as §1
# [3] = biological target: T3, GABPA (Homo sapiens, UniProt Q06546 1-454)
# T3 sequence: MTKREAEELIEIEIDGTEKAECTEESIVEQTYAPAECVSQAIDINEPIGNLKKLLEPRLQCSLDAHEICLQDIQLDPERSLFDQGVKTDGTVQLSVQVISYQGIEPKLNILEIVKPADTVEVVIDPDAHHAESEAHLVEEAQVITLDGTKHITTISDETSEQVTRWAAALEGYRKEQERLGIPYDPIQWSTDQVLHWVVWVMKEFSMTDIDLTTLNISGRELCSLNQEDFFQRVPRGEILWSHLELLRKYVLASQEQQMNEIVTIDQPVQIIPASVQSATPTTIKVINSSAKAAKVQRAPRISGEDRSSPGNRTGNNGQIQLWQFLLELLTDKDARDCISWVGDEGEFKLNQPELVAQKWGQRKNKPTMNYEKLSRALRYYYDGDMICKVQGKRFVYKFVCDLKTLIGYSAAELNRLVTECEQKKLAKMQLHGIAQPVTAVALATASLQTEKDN
# Outline: as §1
# [4] = biological target: T4, ERG (Homo sapiens, UniProt P11308 1-479)
# T4 sequence: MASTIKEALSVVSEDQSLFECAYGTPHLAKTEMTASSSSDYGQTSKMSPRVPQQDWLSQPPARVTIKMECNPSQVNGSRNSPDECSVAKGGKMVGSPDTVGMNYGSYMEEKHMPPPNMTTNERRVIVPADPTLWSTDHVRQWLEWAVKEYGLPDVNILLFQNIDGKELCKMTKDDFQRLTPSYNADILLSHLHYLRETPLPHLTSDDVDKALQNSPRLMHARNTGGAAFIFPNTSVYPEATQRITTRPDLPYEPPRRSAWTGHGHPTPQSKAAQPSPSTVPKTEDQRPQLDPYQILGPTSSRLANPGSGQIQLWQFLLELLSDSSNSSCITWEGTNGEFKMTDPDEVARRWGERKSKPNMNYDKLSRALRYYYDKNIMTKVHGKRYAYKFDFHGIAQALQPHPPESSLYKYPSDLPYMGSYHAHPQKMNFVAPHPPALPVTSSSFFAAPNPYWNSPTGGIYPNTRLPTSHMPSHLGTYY
# Outline: as §1
# [5] = biological target: ELF1 (Homo sapiens, UniProt P32519 1-619)
# ELF1, sequence (P32519 whole entry): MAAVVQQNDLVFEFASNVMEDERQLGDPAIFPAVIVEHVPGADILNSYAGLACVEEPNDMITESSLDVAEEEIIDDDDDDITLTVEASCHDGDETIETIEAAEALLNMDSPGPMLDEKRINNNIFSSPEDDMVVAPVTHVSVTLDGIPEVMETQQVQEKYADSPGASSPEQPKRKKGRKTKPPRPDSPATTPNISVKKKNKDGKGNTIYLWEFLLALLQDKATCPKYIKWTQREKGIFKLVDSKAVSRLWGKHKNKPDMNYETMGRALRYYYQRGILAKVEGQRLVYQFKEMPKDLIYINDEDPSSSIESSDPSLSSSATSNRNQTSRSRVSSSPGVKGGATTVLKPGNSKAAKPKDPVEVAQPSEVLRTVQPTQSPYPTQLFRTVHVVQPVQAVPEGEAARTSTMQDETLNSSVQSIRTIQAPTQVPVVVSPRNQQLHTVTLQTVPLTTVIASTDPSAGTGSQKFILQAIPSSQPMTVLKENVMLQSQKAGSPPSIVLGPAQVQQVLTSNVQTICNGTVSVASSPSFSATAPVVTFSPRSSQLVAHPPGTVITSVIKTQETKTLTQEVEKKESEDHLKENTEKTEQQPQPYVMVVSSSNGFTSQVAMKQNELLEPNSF
# Outline: as §1
# [6] = biological target: T5, EHF (Homo sapiens, UniProt Q9NZC4 1-300)
# T5 sequence: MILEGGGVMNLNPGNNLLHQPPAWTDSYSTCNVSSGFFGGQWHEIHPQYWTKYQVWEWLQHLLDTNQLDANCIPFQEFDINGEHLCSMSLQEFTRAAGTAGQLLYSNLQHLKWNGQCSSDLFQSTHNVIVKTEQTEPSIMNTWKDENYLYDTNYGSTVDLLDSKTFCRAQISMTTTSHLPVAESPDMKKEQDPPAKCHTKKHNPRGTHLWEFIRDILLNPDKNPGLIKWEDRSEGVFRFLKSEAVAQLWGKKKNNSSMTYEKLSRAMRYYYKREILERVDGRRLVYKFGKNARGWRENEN
# Outline: as §1
# [7] = biological target: SPIB (Homo sapiens, UniProt Q01892 1-262)
# SPIB, sequence (Q01892 whole entry): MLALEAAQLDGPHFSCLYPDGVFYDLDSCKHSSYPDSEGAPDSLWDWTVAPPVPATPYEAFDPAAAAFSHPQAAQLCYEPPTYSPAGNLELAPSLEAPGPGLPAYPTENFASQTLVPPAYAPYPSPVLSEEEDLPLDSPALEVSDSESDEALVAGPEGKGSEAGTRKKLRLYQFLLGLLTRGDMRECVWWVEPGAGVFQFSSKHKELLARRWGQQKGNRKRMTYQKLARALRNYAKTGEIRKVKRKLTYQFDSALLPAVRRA
# Outline: as §1
# [8] = biological target: T6, ELK3 (Homo sapiens, UniProt P41970 1-407)
# T6 sequence: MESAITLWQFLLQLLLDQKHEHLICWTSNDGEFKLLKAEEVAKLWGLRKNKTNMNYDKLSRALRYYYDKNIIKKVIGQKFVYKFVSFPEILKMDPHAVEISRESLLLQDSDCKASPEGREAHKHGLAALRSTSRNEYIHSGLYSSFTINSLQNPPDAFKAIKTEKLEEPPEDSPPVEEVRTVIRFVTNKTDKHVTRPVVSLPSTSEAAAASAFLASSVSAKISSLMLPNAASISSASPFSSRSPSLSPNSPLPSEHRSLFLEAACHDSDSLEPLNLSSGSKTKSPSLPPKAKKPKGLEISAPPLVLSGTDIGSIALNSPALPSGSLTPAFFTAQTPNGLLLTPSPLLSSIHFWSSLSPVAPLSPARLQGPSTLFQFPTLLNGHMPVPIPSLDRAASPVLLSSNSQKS
# Outline: as §1
# [9] = biological target: T7, SPIC (Homo sapiens, UniProt Q8N5J4 1-248)
# T7 sequence: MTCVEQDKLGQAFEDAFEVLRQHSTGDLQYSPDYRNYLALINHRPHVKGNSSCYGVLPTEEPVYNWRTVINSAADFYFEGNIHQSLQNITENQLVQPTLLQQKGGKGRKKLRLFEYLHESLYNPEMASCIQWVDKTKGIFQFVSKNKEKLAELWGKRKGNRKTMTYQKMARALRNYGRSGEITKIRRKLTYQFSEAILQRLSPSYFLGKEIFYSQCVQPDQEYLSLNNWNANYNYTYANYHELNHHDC
# Outline: as §1
# [10] = biological target: ELF4 (Homo sapiens, UniProt Q99607 1-663)
# ELF4, sequence (Q99607 whole entry): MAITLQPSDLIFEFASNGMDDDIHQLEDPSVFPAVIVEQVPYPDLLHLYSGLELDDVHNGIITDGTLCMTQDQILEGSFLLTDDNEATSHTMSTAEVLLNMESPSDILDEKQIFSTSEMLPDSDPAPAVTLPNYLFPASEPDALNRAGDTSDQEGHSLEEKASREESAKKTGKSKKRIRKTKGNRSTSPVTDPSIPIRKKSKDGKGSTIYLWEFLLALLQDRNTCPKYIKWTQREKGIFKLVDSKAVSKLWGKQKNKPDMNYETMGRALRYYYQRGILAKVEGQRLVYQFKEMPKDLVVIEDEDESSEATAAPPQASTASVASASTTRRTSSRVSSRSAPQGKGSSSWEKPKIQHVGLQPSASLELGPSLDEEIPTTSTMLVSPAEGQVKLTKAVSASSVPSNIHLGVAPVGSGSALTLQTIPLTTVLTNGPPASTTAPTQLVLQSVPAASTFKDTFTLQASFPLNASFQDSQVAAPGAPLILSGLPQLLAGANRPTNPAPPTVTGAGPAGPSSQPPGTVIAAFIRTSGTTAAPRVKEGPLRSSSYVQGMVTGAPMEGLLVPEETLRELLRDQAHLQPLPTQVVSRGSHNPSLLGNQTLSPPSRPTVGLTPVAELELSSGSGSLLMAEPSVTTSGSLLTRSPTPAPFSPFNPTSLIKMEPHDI
# Outline: as §1
sequence,measurement,setting,value
TGATTA,binding signal,[1],"1.07 fold enrichment (6-mer frequency, TF over GST control)"
same,binding signal,[2],"1.17 fold enrichment (6-mer frequency, TF over GST control)"
same,binding signal,[3],"1.1 fold enrichment (6-mer frequency, TF over GST control)"
same,binding signal,[4],"1.02 fold enrichment (6-mer frequency, TF over GST control)"
same,binding signal,[5],"1.09 fold enrichment (6-mer frequency, TF over GST control)"
same,binding signal,[6],"1.11 fold enrichment (6-mer frequency, TF over GST control)"
same,binding signal,[7],"1.07 fold enrichment (6-mer frequency, TF over GST control)"
same,binding signal,[8],"1.07 fold enrichment (6-mer frequency, TF over GST control)"
same,binding signal,[9],"1.17 fold enrichment (6-mer frequency, TF over GST control)"
same,binding signal,[10],"1.07 fold enrichment (6-mer frequency, TF over GST control)"
